This is one part of a sample in which the strongest signals are shown more often than they occur.
What was measured:
Experiment in all cases: glycan array binding signal (z-score within array); higher = stronger binding
Conditions in all cases: glycan notation: IUPAC condensed, linker removed
[1] = molecular target: Fuc(a1-2)Gal(b1-3)GlcNAc
Summary of the method: (§1)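 Negative Z-scores can be read as non-binding. The Z-score is calculated within each array and then averaged across arrays of one protein sequence at different concentrations or buffers and across linkers. Arrays, 3228 in all, were curated from the Consortium for Functional Glycomics database and kept only where the protein sequence was available.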

[2] = molecular target: Fuc(a1-2)Gal(b1-3)GlcNAc(b1-2)Man(a1-3)[Fuc(a1-2)Gal(b1-3)GlcNAc(b1-2)Man(a1-6)]Man(b1-4)GlcNAc(b1-4)GlcNAc
Summary of the method: as §1

[3] = molecular target: Fuc(a1-2)Gal(b1-4)Glc6S
Summary of the method: as §1

[4] = molecular target: Fuc(a1-2)Gal(b1-4)GlcNAc(b1-3)Gal(b1-4)GlcNAc(b1-3)Gal(b1-4)GlcNAc
Summary of the method: as §1

[5] = molecular target: Fuc(a1-2)Gal(b1-4)[Fuc(a1-3)]GlcNAc(b1-2)Man(a1-3)[Fuc(a1-2)Gal(b1-4)[Fuc(a1-3)]GlcNAc(b1-2)Man(a1-6)]Man(b1-4)GlcNAc(b1-4)GlcNAc
Summary of the method: as §1

[6] = molecular target: Fuc(a1-2)[Gal(a1-3)]Gal(b1-4)GlcNAc(b1-2)Man(a1-3)[Fuc(a1-2)[Gal(a1-3)]Gal(b1-4)GlcNAc(b1-2)Man(a1-6)]Man(b1-4)GlcNAc(b1-4)GlcNAc
Summary of the method: as §1

[7] = molecular target: Fuc(a1-3)[Gal3S(b1-4)]Glc6S
Summary of the method: as §1

[8] = molecular target: Fuc(a1-3)[Gal3S(b1-4)]GlcNAc
Summary of the method: as §1

[9] = molecular target: Fuc(a1-3)[Neu5Ac(a2-3)]Gal(b1-4)GlcNAc(b1-3)GalNAc
Summary of the method: as §1

[10] = molecular target: Gal(a1-3)Gal(b1-4)Glc
Summary of the method: as §1

[11] = molecular target: Gal(a1-3)Gal(b1-4)[Fuc(a1-3)]GlcNAc(b1-2)Man(a1-3)[Gal(a1-3)Gal(b1-4)[Fuc(a1-3)]GlcNAc(b1-2)Man(a1-6)]Man(b1-4)GlcNAc(b1-4)GlcNAc
Summary of the method: as §1

[12] = molecular target: Gal(b1-3)[Fuc(a1-4)]GlcNAc(b1-2)Man(a1-3)[Gal(b1-3)[Fuc(a1-4)]GlcNAc(b1-2)Man(a1-6)]Man(b1-4)GlcNAc(b1-4)GlcNAc
Summary of the method: as §1

[13] = molecular target: Gal3S6S(b1-4)GlcNAc6S
Summary of the method: as §1

[14] = molecular target: Gal6S(b1-4)GlcNAc6S
Summary of the method: as §1

[15] = molecular target: GalNAc(b1-3)Gal(a1-4)Gal(b1-4)GlcNAc(b1-3)Gal(b1-4)Glc
Summary of the method: as §1

[16] = molecular target: GalNAc(b1-4)GlcNAc(b1-2)Man(a1-3)[GalNAc(b1-4)GlcNAc(b1-2)Man(a1-6)]Man(b1-4)GlcNAc(b1-4)GlcNAc
Summary of the method: as §1

[17] = molecular target: GlcNAc(b1-3)[GlcNAc(b1-6)]GalNAc
Summary of the method: as §1

[18] = molecular target: GlcNAc(b1-6)Gal(b1-4)GlcNAc
Summary of the method: as §1

[19] = molecular target: GlcNAc3Prop(b1-4)GlcNAc
Summary of the method: as §1

[20] = molecular target: GlcNAc6S(b1-3)Gal(b1-4)GlcNAc
Summary of the method: as §1

[21] = molecular target: Man(a1-2)Man(a1-2)Man(a1-6)[Man(a1-3)]Man
Summary of the method: as §1

[22] = molecular target: Man(a1-2)Man(a1-3)[Man(a1-2)Man(a1-6)]Man
Summary of the method: as §1

[23] = molecular target: Man(a1-3)[Man(a1-6)]Man(a1-6)[Man(a1-2)Man(a1-3)]Man(b1-4)GlcNAc(b1-4)GlcNAc
Summary of the method: as §1

[24] = molecular target: Man(a1-3)[Man(a1-6)]Man(a1-6)[Man(a1-3)]Man(b1-4)GlcNAc(b1-4)GlcNAc
Summary of the method: as §1

[25] = molecular target: Neu5Ac(a2-3)Gal(b1-4)Glc
Summary of the method: as §1

[26] = molecular target: Neu5Ac(a2-3)Gal(b1-4)GlcNAc6S
Summary of the method: as §1

[27] = molecular target: Neu5Ac(a2-3)Gal(b1-4)[Fuc(a1-3)]GlcNAc
Summary of the method: as §1

[28] = molecular target: Neu5Ac(a2-3)Gal6S(b1-4)GlcNAc
Summary of the method: as §1

[29] = molecular target: Neu5Ac(a2-3)Gal6S(b1-4)[Fuc(a1-3)]GlcNAc
Summary of the method: as §1

[30] = molecular target: Neu5Ac(a2-3)[GalNAc(b1-4)]Gal(b1-4)GlcNAc
Summary of the method: as §1

[31] = molecular target: Neu5Ac(a2-6)Gal(b1-4)GlcNAc(b1-3)Gal(b1-3)GlcNAc
Summary of the method: as §1

[32] = molecular target: Neu5Ac(a2-6)Gal(b1-4)GlcNAc(b1-3)Gal(b1-4)GlcNAc
Summary of the method: as §1

[33] = molecular target: Neu5Ac(a2-6)Gal(b1-4)GlcNAc(b1-3)Gal(b1-4)[Fuc(a1-3)]GlcNAc(b1-3)Gal(b1-4)[Fuc(a1-3)]GlcNAc
Summary of the method: as §1

B1: StdA (Salmonella typhimurium), Q8Z3Z0 (protein)
chain: MAAAGMMYGASVFAADTTPTAGPFGSGKILFTGTITNSPCDIAPGDDAITVPFGQISYRKLNTANATTDSKPFTIHLQNCAFDPNETTIAGSAGKMSKVTVSFSGTADTSGKAYVSTGSAQHVGVQLLKGDNTSLITPNTPMPDGDAQQLQAGNNELNFFARLIALTDAATPGDVNASVTYTLKYL
glycan array binding signal (z-score) [1]: -0.15
glycan array binding signal (z-score) [2]: 10.3
glycan array binding signal (z-score) [3]: 0.205
glycan array binding signal (z-score) [4]: 0.168
glycan array binding signal (z-score) [5]: 2.3
glycan array binding signal (z-score) [6]: -0.604
glycan array binding signal (z-score) [7]: 6.5
glycan array binding signal (z-score) [8]: 0.034
glycan array binding signal (z-score) [9]: 4.78
glycan array binding signal (z-score) [10]: 0.257
glycan array binding signal (z-score) [11]: 4.97
glycan array binding signal (z-score) [12]: 5.67
glycan array binding signal (z-score) [13]: -0.494
glycan array binding signal (z-score) [14]: -0.164
glycan array binding signal (z-score) [15]: 0.837
glycan array binding signal (z-score) [16]: 3.5
glycan array binding signal (z-score) [17]: 0.036
glycan array binding signal (z-score) [18]: 0.557
glycan array binding signal (z-score) [19]: -0.424
glycan array binding signal (z-score) [20]: 1.03
glycan array binding signal (z-score) [21]: -0.088
glycan array binding signal (z-score) [22]: -0.749
glycan array binding signal (z-score) [23]: -0.109
glycan array binding signal (z-score) [24]: -0.131
glycan array binding signal (z-score) [25]: -0.372
glycan array binding signal (z-score) [26]: -0.404
glycan array binding signal (z-score) [27]: -0.614
glycan array binding signal (z-score) [28]: -0.214
glycan array binding signal (z-score) [29]: -0.437
glycan array binding signal (z-score) [30]: -0.022
glycan array binding signal (z-score) [31]: -0.819
glycan array binding signal (z-score) [32]: -0.14
glycan array binding signal (z-score) [33]: 0.009

Reference: the supplement of paper PMC8728848
